HepG2 viability: HepG2 cytotoxicity, counter-screen for TGF-b inhibitors; HepG2 CAGA-GFP viability, ATP luminescence, 18 h; 410,000 tested, 0.76% active; AID 588856; Potency, µM (top dose mostly 46.1 µM), inactives show at the highest dose activity change, negative = cytotoxicity, actives largely listed as cytotoxic
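HepG2 CAGA-GFP cells (1000/well, DMEM with 1% FBS) received compound, then TGF-beta at 500 pg/mL final, and were incubated 18 hours at 37 degrees C. Viability was read by CellTiter-Glo luminescence. Media-only wells were set as complete cell-killing and DMSO as no toxicity.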
TGFb SMAD3 inh: blocks TGF-b signaling; HepG2 CAGA-GFP TGF-b/SMAD3 reporter, GFP fluorescence, 18 h; TGF-beta stimulated, 500 pg/mL final; Potency, µM (top dose mostly 46.1 µM), for inactives: top-dose activity, negative = inhibition, most hits filed as inhibitors; 410,000 tested, 1.2% active; AID 588855; further: on the % scale 0 is the no-effect control and ±100 the full control effect; nearly all actives have a fitted effect of over 65% in size
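Read-out: total well GFP (ex488/em500-530) summed from mean per-cell fluorescence. Cells: HEPG2 CAGA-GFP, 1% FBS DMEM, 18 h at 37 degrees C with 500 pg/mL final TGF-beta. Unstimulated wells served as the full-inhibition control; stimulated DMSO wells = 0%.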
S2 tox: reduces viability in counter-screen for ATXN expression inhibitors; S2 cells (HEK-293 line with an ATXN2-luciferase reporter) viability, CellTiter-Fluor protease fluorescence, 24 h; Potency, µM (series often up to 56.7 µM), most hits filed as cytotoxic; 400,000 tested, 0.49% active; AID 651635; further: nearly all actives have a fitted effect of over 40% in size
ATXN2 expr inh: inhibitors of ATXN2 expression | HEK-293 ATXN2-luciferase reporter, luminescence, 24 h | Potency, µM (series often up to 57 µM), inactives show at the top dose activity change, negative = inhibition, hits mostly inhibitors | 360,000 tested, 0.72% active; further: on the % scale 0 is the no-effect control and ±100 the full control effect; nearly all actives have a fitted effect of over 55% in size
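ATXN2-luciferase reporter cells (luciferase flanked by upstream and downstream ATXN2 gene portions) were treated 24 h at 37 °C with compounds at up to 57 uM. SteadyGlo luminescence gave expression; GF-AFC fluorescence gave viability.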
12-LOX inh: blocks human arachidonate 12S-lipoxygenase | P18054 | purified 12hLO, xylenol orange hydroperoxide absorbance | Potency, µM (top dose mostly 108 µM), for inactives: at the top dose activity change, negative = inhibition, actives largely listed as inhibitors | 580,000 tested, 1.1% active | AID 1671190; further: on the % scale 0 is the no-effect control and ±100 the full control effect
Target sequence (P18054 whole entry, looked up): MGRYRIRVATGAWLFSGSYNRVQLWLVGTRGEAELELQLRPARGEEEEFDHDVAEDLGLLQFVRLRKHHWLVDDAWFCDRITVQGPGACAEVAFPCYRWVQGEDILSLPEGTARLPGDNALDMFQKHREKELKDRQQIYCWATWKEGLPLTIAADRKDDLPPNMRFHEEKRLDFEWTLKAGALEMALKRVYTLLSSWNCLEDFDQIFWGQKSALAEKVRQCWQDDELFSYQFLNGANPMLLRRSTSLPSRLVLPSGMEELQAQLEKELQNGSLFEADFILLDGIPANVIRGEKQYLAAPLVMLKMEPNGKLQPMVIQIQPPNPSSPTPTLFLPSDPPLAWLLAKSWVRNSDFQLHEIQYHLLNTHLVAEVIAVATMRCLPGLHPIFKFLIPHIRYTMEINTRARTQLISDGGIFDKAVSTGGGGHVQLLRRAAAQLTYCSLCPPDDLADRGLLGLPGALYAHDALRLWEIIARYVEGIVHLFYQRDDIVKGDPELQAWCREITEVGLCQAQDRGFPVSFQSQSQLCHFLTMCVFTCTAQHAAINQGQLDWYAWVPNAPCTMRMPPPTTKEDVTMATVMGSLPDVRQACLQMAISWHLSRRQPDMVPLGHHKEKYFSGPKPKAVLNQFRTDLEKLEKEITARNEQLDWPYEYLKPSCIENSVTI
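Purified human 12hLO (150 nM final) in 25 mM Hepes, 0.01% Triton X-100, pH 7.0 was preincubated 15 min at room temperature with compound. Then 40 uM arachidonic acid was added, 30 min. Hydroperoxide was read by Fe-XO absorbance ratio 573/405 nm.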
Starred values were filed as active, the others as inactive; i = inactive; ? = inconclusive; nt = no result given; ! = repeats disagree; [ ] = another dose, or the depositor's remark. Rows were chosen to be rich in hits. Some 2.7% of all compounds tested hit in one or more screens of this group. The call rests on the fitted dose curve; in most records, active means well fitted curve in the direction sought with a large enough effect; inconclusive means small, poorly fitted or top-dose-only effect, or another doubt; inactive means no such curve, though single readings can be large; an effect the other way counts as inactive or inconclusive. Potency means the concentration at half of the fitted maximal effect.

SMILES	HepG2 viability	TGFb SMAD3 inh	S2 tox	ATXN2 expr inh	12-LOX inh
Cc1cc(N2CCOCC2)ccc1/C=C\[N+](=O)[O-]	18µM*	11µM*	?	?	?
O=C(O)c1sccc1-c1ccccc1	nt	nt	nt	nt	-25%
COc1ccc([N+](=O)[O-])c(S(=O)(=O)c2ccc(Cl)cc2)n1	0.63µM*	1.8µM*	nt	?	-24%
Cc1cc2oc(C(=O)N(Cc3ccccc3)Cc3ccco3)cc(=O)c2cc1Cl	nt	nt	nt	nt	0%
O[C@H]1CC[C@@H](Cc2cc(-c3ccccc3)on2)O[C@@H]1CNC1CCCCC1	nt	nt	nt	nt	9%[176 µM]
NCCSc1ncc(C(F)(F)F)cc1Cl	nt	nt	nt	nt	42%
Clc1cccc(-c2csc(NC3CC3)n2)c1	nt	nt	nt	nt	-26%
Cc1nc(-c2cccc(Cl)c2)sc1C(=O)N1CCN(Cc2ccc(C#N)cc2)CC1	nt	nt	nt	nt	6%
CCS(=O)(=O)c1c([N+](=O)[O-])ncn1C	-44%	18µM*	?	nt	-12%
Fc1ccccc1C1CC(c2ccco2)=Nc2ccccc2S1 (stereo not given)	-132%	18µM*	?	nt	-25%
O=C(/C=C/c1ccc([N+](=O)[O-])cc1)c1ccccc1	nt	nt	nt	nt	1%
O=C(Nc1ccccc1Cl)N1CCN(c2ccc3nnc(-c4ccccc4)n3n2)CC1	-1%	-8%	i	?	nt
N#C/C(=C/c1ccccc1Cl)c1nc2ccccc2c(=O)[nH]1	-5%	-23%	i	?	0%
Cc1ccc(N2CCC(N[C@@H]3CC[C@@H](N)C3)CC2)cc1Cl	nt	nt	nt	nt	8%
CC(C)(C)c1nc(COc2ccccc2C#N)cs1	nt	nt	nt	nt	-8%
COc1ccc2c(C)c(CC(=O)NCCN3CCOCC3)c(=O)oc2c1OC	nt	nt	nt	nt	-48%
COc1ccc(-c2noc(CNS(=O)(=O)c3ccc(NC(C)=O)cc3)n2)cc1	4%	2%	i	-8%	4%
CCOC(=O)C1=CC[C@@H](c2ccccc2)N(S(=O)(=O)c2ccc(C)cc2)[C@H]1C	22µM*	?	i	-3%	21%
COc1cc2c(Nc3ccc(Cl)c(Cl)c3F)ncnc2cc1OCC1C[C@@H]2CN(C)C[C@H]2C1	nt	nt	nt	31µM*	-21%[57.4 µM]
Nc1c(C(=O)c2ccccc2)sc(Nc2ccc(Cl)c(Cl)c2)c1C(=O)Nc1ccccc1	7.9µM*	?	nt	?	?
COCCCNC(=O)c1oc2c(c1C)-c1nn(Cc3ccc(Cl)cc3)cc1CC2	-21%	-18%	nt	nt	?
CC(=O)C1=C(C)N(Cc2ccc(Cl)cc2)C(=S)NC1c1ccc(Cl)cc1 (stereo not given)	nt	nt	nt	nt	45µM*
COC(=O)c1ccccc1NC(=O)c1nc(S(=O)(=O)Cc2ccccc2)ncc1Cl	-18%	1%	?	nt	16%
CCOc1cc(/C=C2/C(=O)ON=C2C)ccc1O	-4%	3%	i	14%	?
COc1cc2c(NC3CCN(C)CC3)nc(N3CCCCC3)nc2cc1OCCCN(C)C	-78%	10µM*	nt	nt	nt
SMILES	HepG2 viability	TGFb SMAD3 inh	S2 tox	ATXN2 expr inh	12-LOX inh
N#C/C(=C\c1cccc([N+](=O)[O-])c1)C(=O)NCc1ccc(Cl)cc1	-28%	?	?	24µM*	?
COc1ccccc1-c1nnc(SCc2csc(Nc3ccc(C)cc3)n2)o1	nt	nt	nt	nt	40µM*
S=C(NC1CCCCCC1)NC1CCCC1	-4%	-8%	i	nt	-27%
N#C/C(=N\Nc1ccc(S(=O)(=O)N2CCCCC2)cc1)C(N)=S	-27%	?	?	-7%	50µM*
O=C(/C=C/c1ccccc1)CC(O)(c1ccccc1)C(F)(F)F (stereo not given)	-79%	11µM*	?	?	6%
O=[N+]([O-])c1cccc(SSc2cccc([N+](=O)[O-])c2)c1	-25%	?	?	-12%	2.5µM*
O=C(COC(=O)c1ccc(N2CCCC2=O)cc1)c1ccc2c(c1)CCC2	nt	nt	nt	nt	14%
COc1ccc(-c2nc3ncccc3n2O)cc1	14µM*	-4%	i	26%	nt
Nc1ccc(C(=O)NN2C(=O)[C@H](Cl)C2c2ccc(Cl)cc2)cc1 (stereo not given in full)	-88%	0%	13µM*	?	?
CCOC(=O)C1=C(C)NC2=C(C(=O)c3ccccc32)C1c1ccc([N+](=O)[O-])o1 (stereo not given)	0%	?	i	40%	28µM*
COc1ccc([C@H]2C[C@@H](O)[C@@H](O)[C@@H]2NCc2cn(C)c3ccccc23)cc1	nt	nt	nt	nt	40µM*
CCN(CC)C(=O)CC(c1cc(OC)c(OC)c(OC)c1)c1c(OC)cc(OC)c2c(-c3ccccc3)cc(=O)oc12 (stereo not given)	0%	?	?	-10%	40µM*
CN(C)C(=O)c1ccc(-c2nccc(NCc3ccccc3)n2)cc1	nt	nt	nt	nt	45µM*
CC1CC(C)CN(CCCNC(=O)c2ccc3c(c2)N(Cc2ccccc2)C(=O)c2ccccc2S3=O)C1 (stereo not given)	-94%	?	28µM*	nt	-10%
O=C1CCCC2=C1C(c1ccc(O)c(Cl)c1)C1=C(CCCC1=O)O2	nt	nt	nt	nt	-30%
CCC[N+](C)(C)c1ccc(/C=C/c2ccnc3ccccc23)cc1	-50%	2µM*	nt	nt	nt
COC(=O)c1ccc(OC(=O)c2ccc(N(C)C)cc2)cc1	nt	nt	nt	nt	-1%
COc1ccc(C2(CNC(=O)c3ccc(Cl)cc3Cl)CCOCC2)cc1	nt	nt	nt	nt	-15%
CCCCCCCNC(=O)C1(CC2CC(c3cccc(Br)c3)=NO2)CCN(C(=O)C2(C)CC2)CC1 (stereo not given)	-12%	?	?	?	-4%
Cn1c(CCCOc2ccc(Cl)cc2Cl)nnc1SCC(=O)Nc1cccc(F)c1	-37%	0%	i	1%	7%
CCOc1ccc(NC(=O)N(Cc2ccc(CC)cc2)Cc2cn[nH]c2-c2ccc(OC)cc2)cc1	-17%	8.9µM*	nt	nt	-21%
O=C(NC(=S)NCc1ccccc1)c1cccnc1	-11%	21%	i	24%	-15%
